Results reported in the supplement of paper PMC10646978.
± gives the standard deviation.

Key:
Conditions in all cases: modulator concentration 10 µM
[1] = test system: RAW-Dual (murine macrophage reporter line); test: NF-kB reporter (SEAP) activity fold change vs agonist alone; higher = enhanced NF-kB activity
Procedure, shortened: (§1)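 In 384-well plates holding 50 000 RAW-Dual murine macrophage reporter cells per well, compound at 10 μM final was pre-incubated for 1 hour at 37 °C, after which a PRR agonist was added overnight. Supernatant SEAP read with QUANTI-Blue at 620 nm absorbance reported NF-κB, and Lucia luciferase read with QUANTI-Luc luminescence reported IRF. Fold change values come from dividing each reporter signal by the mean of agonist-only control wells on the same plate, averaged over replicate plates with propagated errors.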

[2] = test system: RAW-Dual (murine macrophage reporter line); test: IRF reporter (Lucia luciferase) activity fold change vs agonist alone; higher = enhanced IRF activity
Procedure, shortened: as §1

[3] = test system: RAW-Dual (murine macrophage reporter line); test: viability score (confluency relative to resting cells, overnight) (fraction); higher = more viable, active = viable (0.7 or more)
Procedure, shortened: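 Compound was added at a final 10 μM to RAW-Dual macrophages in 384-well plates and left overnight. Confluency was imaged with IncuCyte, and two masks were generated in IncuCyte software over all imaged wells. Each viability score is confluency relative to resting cells, and a compound met the cutoff only when both masks were above 70% of resting cells.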

[4] = agonist: CpG ODN 1826 0.5 ug/mL

Compound	NF-kB reporter [1, 4]	NF-kB reporter ([1]; agonist: LPS 0.1 ug/mL)	NF-kB reporter ([1]; agonist: MPLA […])	IRF reporter ([2]; agonist: 3'3'-cGAMP 10 ug/mL)	IRF reporter ([2]; agonist: LPS 0.1 ug/mL)	IRF reporter ([2]; agonist: MPLA […])	viability score [3]
CCOc1ccc2c(c1)C(C)=CC(C)(C)N2 [Prestw-765]	0.892 ± 0.098	1.07 ± 0.055	1.11 ± 0.029	0.812 ± 0.065	0.967 ± 0.052	0.997 ± 0.082	1 (active)
CC(=O)Nc1ccc(C(=O)Nc2ccccc2)c(NC(C)=O)c1	1.11 ± 0.088	0.852 ± 0.14	1.09 ± 0.051	0.726 ± 0.035	0.875 ± 0.087	0.747 ± 0.071	0.997 (active)
CN(C)CCCC1(c2ccc(F)cc2)OCc2cc(C#N)ccc21.O=C(O)C(=O)O (stereo not given)	1.13 ± 0.21	1.12 ± 0.32	1.07 ± 0.077	0.836 ± 0.047	1.28 ± 0.3	1.29 ± 0.1	0.993 (active)
O=C(O)C=Cc1ccc(S(=O)(=O)NCc2cccnc2)cc1	0.751 ± 0.077	0.82 ± 0.049	1.02 ± 0.091	1.02 ± 0.062	1.46 ± 0.098	1.72 ± 0.19	1.01 (active)
CC(=O)Oc1cc2c(s1)CCN(C(C(=O)C1CC1)c1ccccc1F)C2 (stereo not given)	0.988 ± 0.15	1.2 ± 0.36	0.844 ± 0.05	0.919 ± 0.035	1.28 ± 0.31	1.1 ± 0.18	0.985 (active)
CCn1c2ccccc2c2cc(CNCCc3ccc(OC)cc3)ccc21	0.369 ± 0.048	0.539 ± 0.068	1.24 ± 0.1	0.479 ± 0.11	0.556 ± 0.025	2.16 ± 0.28	0.0492 (inactive)
Cn1ccnc1Sc1nc(Nc2cccc(Cl)c2)nc(N2CCOCC2)n1	0.519 ± 0.045	1.03 ± 0.12	1.21 ± 0.13	0.474 ± 0.019	1.24 ± 0.14	1.09 ± 0.23	1.01 (active)
O=C(Nc1ccccc1Cl)c1ccc(OCC2CCCO2)nc1 (stereo not given)	1.17 ± 0.066	1.06 ± 0.12	0.981 ± 0.026	1.3 ± 0.35	1 ± 0.058	0.976 ± 0.098	0.999 (active)
Cc1cc(OCC(=O)Nc2ccc(Cl)c(C(F)(F)F)c2)ccc1Cl	0.934 ± 0.079	0.942 ± 0.056	1.24 ± 0.11	1.02 ± 0.051	1.7 ± 0.1	1.83 ± 0.19	0.971 (active)
N#CC(=Cc1cc(Cl)ccc1OCc1c(F)cccc1Cl)c1nn(CCO)c(N)c1C#N	1.37 ± 0.12	1.19 ± 0.072	0.806 ± 0.063	0.497 ± 0.03	0.931 ± 0.11	0.787 ± 0.049	0.164 (inactive)
NC(C(=O)O)c1ccccc1F (stereo not given)	0.928 ± 0.11	0.966 ± 0.11	0.994 ± 0.039	0.939 ± 0.056	0.969 ± 0.053	0.81 ± 0.082	1 (active)
O=C(Cn1cnc(-c2ccc(Cl)cc2)cc1=O)N1CCOCC1	1.07 ± 0.29	0.924 ± 0.047	0.925 ± 0.07	0.933 ± 0.032	1.09 ± 0.17	1.09 ± 0.21	1 (active)
COc1ccc(NC(=O)CN(c2ccc(C)c(C)c2)S(C)(=O)=O)cc1Cl	0.912 ± 0.096	1.14 ± 0.12	0.886 ± 0.032	0.857 ± 0.14	0.973 ± 0.045	0.858 ± 0.079	1 (active)
CN1CCN(C2=Nc3cc(Cl)ccc3Nc3ccccc32)CC1	0.713 ± 0.058	0.941 ± 0.057	1.13 ± 0.1	0.924 ± 0.064	1.47 ± 0.11	1.46 ± 0.12	0.981 (active)
Cc1[nH]nc(-c2ccc(OCc3ccccc3)c(C)c2O)c1-c1cnn(-c2ccccc2)c1	0.892 ± 0.073	1.1 ± 0.077	0.784 ± 0.049	0.95 ± 0.026	1.58 ± 0.19	1.11 ± 0.095	1.01 (active)
O=C(Nc1ccc([N+](=O)[O-])cc1Cl)c1ccc([N+](=O)[O-])cc1	0.961 ± 0.083	1.07 ± 0.069	0.937 ± 0.06	0.937 ± 0.032	1.48 ± 0.11	1.23 ± 0.3	1.01 (active)
CCN1CCCC1CNC(=O)c1cc(S(N)(=O)=O)ccc1OC (stereo not given)	1.01 ± 0.11	1.06 ± 0.07	0.992 ± 0.052	1.02 ± 0.11	0.982 ± 0.11	0.865 ± 0.068	1 (active)
CN(C)CCN(Cc1ccccc1)Cc1cccc(Cl)c1	0.976 ± 0.057	0.928 ± 0.16	1.05 ± 0.044	0.838 ± 0.04	1.02 ± 0.048	0.87 ± 0.1	0.999 (active)
CSc1nc2ccc(Nc3nc(N4CCCC4)nc(N4CCCC4)n3)cc2s1	0.838 ± 0.086	0.962 ± 0.06	1.05 ± 0.096	0.906 ± 0.043	1.31 ± 0.13	1.55 ± 0.15	1.02 (active)
NC(=O)CSc1nc2ccccc2[nH]1	1.1 ± 0.088	1.07 ± 0.081	0.998 ± 0.037	0.985 ± 0.16	1.09 ± 0.13	0.992 ± 0.16	0.997 (active)
CCc1ccc(NC(=O)CSc2nc3c([nH]c4ccccc43)c(=O)n2C)cc1	0.809 ± 0.053	0.745 ± 0.06	0.776 ± 0.061	1 ± 0.08	1.13 ± 0.14	1.07 ± 0.18	0.483 (inactive)
COc1ccc(-c2[nH]c3ccccc3c2SCCNC(=O)c2ccccc2)cc1	1.12 ± 0.086	1.19 ± 0.072	1.29 ± 0.11	0.832 ± 0.035	1.42 ± 0.14	1.17 ± 0.12	0.966 (active)
CC(=O)NNC(=O)c1ccncc1	1.13 ± 0.089	1.13 ± 0.074	1.03 ± 0.043	1 ± 0.15	1.07 ± 0.14	1.07 ± 0.26	0.996 (active)
Cc1ccc(NC(=O)C(C#N)=Cc2ccc(-c3cccc([N+](=O)[O-])c3)o2)cc1	1.07 ± 0.084	1.06 ± 0.094	0.904 ± 0.054	1 ± 0.076	1.46 ± 0.1	1.18 ± 0.14	1.01 (active)
O=C(OCCN1CCOCC1)c1ccc(O)cc1O	1.21 ± 0.12	1.06 ± 0.1	1.06 ± 0.056	1.05 ± 0.14	0.972 ± 0.044	0.856 ± 0.076	0.999 (active)
